{"source": "PubChem BioAssay (NCATS)", "note": "Records with an inconclusive call do not appear. Active and inactive are the calls of the source. Calls follow the shape of the dose curve; as a rule, active = well fitted cell-killing curve with a large enough effect; inconclusive = small, poorly fitted or top-dose-only effect; inactive = no such curve, though single readings can be large or run the other way. *1 amine or outer side, *2 acyl side, *3 side chain or, on linkers, in order; H or OH if unused. Where a SMILES comes first, the peptide text is derived from it. Bridges are numbered along the chain shown (N, C = ends). [ ]: non-standard residue; d: D form. The star is where a group is joined. ξ: configuration not given here. X10 = NC1=NCCC(C(N[*:1])C(=O)[*:2])N1; ΔAla(3-NHCONH2) = NC(=O)NC=C(N)C(=O)O; ξβ3hOrn = NCCCC(N)CC(=O)*; Dap = NC[CH](N)C(=O)O"}
{"assay": "qHTS of pediatric cancer cell lines to identify multiple opportunities for drug repurposing: Primary screen for A673 cells (AID 1347092); also: % is scaled to controls: 0 for no effect and ±100 for the full control effect; nearly all actives have a fitted effect of over 45% in size", "settings": "A673 Ewing sarcoma viability, CellTiter-Glo ATP luminescence, 48 h; series mostly up to 46 µM; activity change, negative = cytotoxic: at the top concentration", "excerpt": "Drug repurposing or repositioning has been offered as a strategy for drug development in oncology programs. This approach has special potential for childhood cancers and other rare or orphan diseases, where the expected return on new drug development has been a disincentive to pharmaceuticals. […] In this project we exploit the poly-pharmacology of drugs to discover new indications via phenotypic screening of a panel of 19 well-characterized cell lines derived from solid tumors seen in children and adolescents. The goal is to identify approved drugs with previously unrecognized anticancer properties that has the potential to reveal new mechanisms and biological processes involved in carcinogenesis or drug resistance. We employed a titration-based paradigm (quantitative high-throughput screening or qHTS), where all compounds were tested at multiple concentrations for their effect on cell viability. Concentration-response curves (CRCs) were derived directly from the primary screen, and both potency and efficacy values were used to identify compounds with robust bioactivity profiles. We screened the NIH Chemical Genomics Center (NCGC) Pharmaceutical Collection (NPC) and Mechanism Interrogation Plate (MIPE) small molecule collections of approved and investigational compounds against these cell lines; and measured metabolically active cells after 48 hours of compound treatment as a proxy for cell viability. […] Assay Submitter: Nathalia J. Martinez, National Center for Advancing Translational Sciences, National Institutes of Health, Rockville, MD, USA; email: natalia.martinez@nih.gov. Shen, M et al. Quantitative high-throughput phenotypic screening of pediatric cancer cell lines identifies multiple opportunities for drug repurposing. Oncotarget 2017 Dec 19;9(4):4758-4772. PMID 29435139.\nThe cells were obtained from University of North Carolina (UNC), Pediatric Preclinical Testing Program (PPT), and Coriell Institute (CI). qHTS cell viability assay: Cells were assayed in growth media at a density of 500-1,000 cells/well. Five microliters of cells were dispensed into 1,536-well, white, solid-bottom, TC-treated plates (Greiner Bio One) using a multidrop dispenser and incubated at 37 degrees C, 5% CO2, under a humidified atmosphere for 5 hours. Twenty-three nanoliters of compounds and controls (neutral control DMSO or positive control bortezomib at final concentration of 2.3 uM) were subsequently transferred by Kalypsys pintool. For primary screens, the MIPE collection was tested at 11-point dilutions (final concentrations range from 0.78 nM to 46 µM) and the NPC collection at 8-point dilutions (final concentrations range from 0.59 nM to 46 µM). Compounds tested in follow-up screens were assayed at 11-point dilutions. Cells were incubated for 48 hours, followed by addition of 3 uL of CellTiter-Glo (Promega). After a 15min incubation at room temperature, samples were analyzed for luminescence intensity using a ViewLux High-throughput CCD imager equipped with clear filters."}
{"smiles": "O=C1Cc2cc(Cl)ccc2N1", "activity change, negative = cytotoxic": "11.3% (inactive)"}
{"smiles": "NS(=O)(=O)c1cc2c(cc1Cl)CN(C1CCCCC1)C2=O", "activity change, negative = cytotoxic": "17.4% (inactive)"}
{"smiles": "Nc1c(NC/C=C\\COc2cc(CN3CCCCC3)ccn2)c(=O)c1=O", "activity change, negative = cytotoxic": "-2.44% [at 16.1 µM] (inactive)"}
{"smiles": "CCCCCCCCCCCCCCCCCCN(C)C", "activity change, negative = cytotoxic": "0.666% (inactive)"}
{"smiles": "CC(NC(CCc1ccccc1)C(=O)O)C(=O)N1C(=O)N(C)CC1C(=O)O", "note": "(stereo not given)", "activity change, negative = cytotoxic": "11.9% (inactive)"}
{"smiles": "CCCc1c2oc(C(=O)O)cc(=O)c2cc2c(=O)cc(C(=O)O)n(CC)c12", "activity change, negative = cytotoxic": "3.21% (inactive)"}
{"smiles": "CCCCCCn1c(=O)c2c(ncn2C)n(C)c1=O", "activity change, negative = cytotoxic": "1.36% (inactive)"}
{"smiles": "CC(C)(C)c1cc(C=O)cc(C(C)(C)C)c1O", "activity change, negative = cytotoxic": "-7.62% (inactive)"}
{"smiles": "CC(=O)N(CC(=O)N(C)C)c1ccccc1", "activity change, negative = cytotoxic": "-24.1% (inactive)"}
{"smiles": "C#CC(C)(CC)OC(=O)c1ccccc1C(=O)O", "note": "(stereo not given)", "activity change, negative = cytotoxic": "18.3% (inactive)"}
{"smiles": "COc1cc(C=O)ccc1O", "activity change, negative = cytotoxic": "1.52% (inactive)"}
{"smiles": "CCOCCn1c(C2CCN(CCc3ccc(C(C)(C)C(=O)O)cc3)CC2)nc2ccccc21", "activity change, negative = cytotoxic": "-4.62% (inactive)"}
{"smiles": "C[C@@H]1C[C@H]2[C@@H]3CCC4=CC(=O)C=C[C@]4(C)[C@@]3(F)[C@@H](O)C[C@]2(C)[C@@]1(O)C(=O)COC(=O)c1ccncc1", "activity change, negative = cytotoxic": "-12.3% (inactive)"}
{"smiles": "NCCCC(N)CC(=O)NCC1NC(=O)C(CO)NC(=O)C(N)CNC(=O)C(C2CCN=C(N)N2)NC(=O)C(=CNC(N)=O)NC1=O", "note": "(stereo not drawn) (H-[Dap]S[Dap](ξβ3hOrn)[ΔAla(3-NHCONH2)][X10]; lactam 1-C; configuration not given here)", "activity change, negative = cytotoxic": "-4.68% [at 0.597 µM] (inactive)"}
{"smiles": "CC(=O)Nc1ccc(S(=O)(=O)Nc2cc(C)on2)cc1", "activity change, negative = cytotoxic": "6.28% (inactive)"}
{"smiles": "CC(=O)N1CCN(c2ccc(O)cc2)CC1", "activity change, negative = cytotoxic": "-11.7% (inactive)"}
{"smiles": "Cc1nc([N+](=O)[O-])cn1-c1ccc([N+](=O)[O-])cc1", "activity change, negative = cytotoxic": "-4.95% (inactive)"}
{"smiles": "Cc1coc2ccccc2c1=O", "activity change, negative = cytotoxic": "-2.52% (inactive)"}
{"smiles": "CCCCCC[C@@H](CCC)C(=O)O", "activity change, negative = cytotoxic": "1.4% (inactive)"}
{"smiles": "O=C1CCCc2c(O)cccc21", "activity change, negative = cytotoxic": "-0.929% (inactive)"}
{"smiles": "O=C(O)[C@H](O)[C@@H](O)[C@H](O[C@@H]1O[C@H](CO)[C@H](O)[C@H](O)[C@H]1O)[C@H](O)CO", "activity change, negative = cytotoxic": "0.819% (inactive)"}
{"smiles": "CCS(=O)(=O)c1ccc(OC)c(C(=O)OC)c1", "activity change, negative = cytotoxic": "4.45% (inactive)"}
{"smiles": "Cc1cc(CCCOc2c(C)cc(-c3noc(C(F)(F)F)n3)cc2C)on1", "activity change, negative = cytotoxic": "1.74% (inactive)"}
{"smiles": "CCc1cc(S(=O)(=O)O)c2cc(C(C)C)cccc1-2", "activity change, negative = cytotoxic": "7.34% (inactive)"}
{"smiles": "CCCC(=O)Nc1ccc(O)c(C(C)=O)c1", "activity change, negative = cytotoxic": "11% (inactive)"}
{"smiles": "CCC(=O)Oc1ccc2c(c1)CC[C@@H]1[C@@H]2CC[C@@]2(C)[C@H]1C[C@@H](OC(=O)CC)[C@@H]2OC(=O)CC", "activity change, negative = cytotoxic": "2.82% (inactive)"}
{"smiles": "CC(CC1c2ccccc2CCc2ccccc21)CN(C)C", "note": "(stereo not given)", "activity change, negative = cytotoxic": "-24.4% (inactive)"}
{"smiles": "CN1CC(=O)N2[C@H](c3ccc4c(c3)OCO4)c3[nH]c4ccccc4c3C[C@@H]2C1=O", "activity change, negative = cytotoxic": "-3.92% (inactive)"}
{"smiles": "O=C(O)Cc1ccc(OCCNC[C@H](O)c2ccccc2)cc1", "activity change, negative = cytotoxic": "-11% (inactive)"}
{"smiles": "N#Cc1cc(NC(=O)C(=O)O)c(Cl)c(NC(=O)C(=O)O)c1", "activity change, negative = cytotoxic": "5.04% (inactive)"}
{"smiles": "CCOC(=O)c1ccc(OCCN2C[C@H](O)[C@@H](O)[C@H](O)[C@H]2CO)cc1", "activity change, negative = cytotoxic": "6.11% (inactive)"}
{"smiles": "Cc1cc(C(C)(C)C)c(O)c(C(C)(C)C)c1", "activity change, negative = cytotoxic": "-3.84% (inactive)"}
{"smiles": "CC(C)CCCC(C)NCCC(C)C", "note": "(stereo not given)", "activity change, negative = cytotoxic": "-17.5% (inactive)"}
{"smiles": "CCCC(=O)OCOC(=O)C1=C(C)NC(C)=C(C(=O)OC)C1c1cccc(Cl)c1Cl", "note": "(stereo not given)", "activity change, negative = cytotoxic": "-0.963% (inactive)"}
{"smiles": "O=C(CO)[C@@H](O)[C@H](O)[C@@H](O)CO", "activity change, negative = cytotoxic": "-3.37% (inactive)"}
{"smiles": "Cc1ccc(C(C)OC(=O)C2(C)CCC(C(=O)O)C2(C)C)cc1", "note": "(stereo not given)", "activity change, negative = cytotoxic": "0.167% (inactive)"}
{"smiles": "C[N+](C)(CCOc1ccccc1)Cc1cccs1", "activity change, negative = cytotoxic": "-11.6% (inactive)"}
{"smiles": "Fc1ccc(C(c2ccc(F)cc2)N2CCNCC2)cc1", "activity change, negative = cytotoxic": "-2.68% (inactive)"}
{"smiles": "CC(=O)OCC(=O)[C@@]1(O)[C@H](OC(C)=O)C[C@H]2[C@@H]3CCC4=CC(=O)C=C[C@]4(C)[C@@]3(F)[C@@H](O)C[C@@]21C", "activity change, negative = cytotoxic": "16.2% (inactive)"}
{"smiles": "CC(C)(C)NCC(O)COc1ccccc1OCC1CCCO1", "note": "(stereo not given)", "activity change, negative = cytotoxic": "12.4% (inactive)"}
